# Screens as filed in PubChem.
# A selection: hits, their analogues and other compounds. The true share with any hit is near 8.9%.
# KB-V1 cytotox = kills drug-selected multidrug resistant KB-V1 cells. Potency, µM (titrated, usually from 46.1 µM), hits mostly cytotoxic. actives 3.4% (n = 400,000). KB-V1 MDR cells viability, CellTiter-Glo, 72 h; also: potency is read from the fitted curve at half-maximal effect; % is scaled to controls: 0 for no effect and ±100 for the full control effect; nearly all actives have a fitted effect of over 60% in size
#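 Following 72 h at 37 degrees C with compound, KB-V1 cell viability was read by CellTiter-Glo luminescence, medium being phenol-red-free DMEM plus 10% FBS; concentration-response parameters came from normalized, curve-fitted qHTS data.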
# D3 antag = blocks the human D3 dopamine receptor | P35462 | D3R cells, DiscoveRx beta-arrestin luminescence, antagonist mode; hits give low values | max response, negative = inhibition, % | actives 2.5% (n = 360,000) | AID 652054; in the data active = max response below about -50%; inconclusive = no clear call, values can overlap the other calls; also: % is scaled to controls: 0 for no effect and ±100 for the full control effect
# Target sequence (P35462 whole entry, looked up): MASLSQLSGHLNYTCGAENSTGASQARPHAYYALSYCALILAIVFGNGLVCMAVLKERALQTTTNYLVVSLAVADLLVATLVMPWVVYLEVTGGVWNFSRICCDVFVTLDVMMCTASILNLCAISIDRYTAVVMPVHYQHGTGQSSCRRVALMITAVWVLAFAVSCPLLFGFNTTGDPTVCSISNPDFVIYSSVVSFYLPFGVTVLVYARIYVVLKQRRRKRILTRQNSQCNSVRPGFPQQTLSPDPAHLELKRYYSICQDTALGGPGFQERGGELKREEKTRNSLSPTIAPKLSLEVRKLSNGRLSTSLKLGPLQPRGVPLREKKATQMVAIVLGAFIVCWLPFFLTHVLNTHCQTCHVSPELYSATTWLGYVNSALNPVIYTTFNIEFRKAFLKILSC
#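 Cells expressing the human receptor were seeded at 1500 cells/well, incubated overnight at 37 degrees C in 5% CO2, then exposed to library compounds with dopamine controls for 90 minutes at 37 degrees C before luminescent detection.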
# KB-3-1 tox = kills parental KB-3-1 adenocarcinoma cells | KB-3-1 viability, CellTiter-Glo ATP luminescence, 72 h | Potency, µM (titrated, usually from 46.1 µM), hits mostly cytotoxic | actives 1.4% (n = 400,000); also: potency is read from the fitted curve at half-maximal effect; % is scaled to controls: 0 for no effect and ±100 for the full control effect; nearly all actives have a fitted effect of over 60% in size
#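 Parental KB-3-1 adenocarcinoma cells in phenol-red-free DMEM with 10% FBS were pin-treated with compounds at several concentrations, incubated 72 h at 37 °C, and viability read by CellTiter-Glo luminescence; concentration-effect curves were fitted after normalization.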
# SW480 rerep = induces DNA re-replication in SW480 colon adenocarcinoma cells; actives 1.8% (n = 340,000); SW480 DNA re-replication, Hoechst DNA content imaging, 48 h; Potency, µM (highest dose often 46.1 µM), without a hit: at the top dose re-replication activation, most hits filed as activators; also: potency is read from the fitted curve at half-maximal effect; % of control where 0% means no effect; nearly all actives have a fitted effect of over 55% in size
#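 Readout is total intensity of Hoechst-stained nuclei, excited at 405 nm and collected at 500-530 nm. Compound treatment lasted 48 hr at 37 C in 5% CO2 before staining.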
# MCF10A rereplic = DNA re-replication induction in MCF 10a cells. actives 2.9% (n = 350,000). Potency, µM (titrated, usually from 46.1 µM), for inactives: at the highest dose activity, positive = re-replication, hits mostly activators. MCF 10A DNA re-replication, Hoechst nuclear intensity, 48 h; also: potency is read from the fitted curve at half-maximal effect; % of control where 0% means no effect; nearly all actives have a fitted effect of over 50% in size
# DRD3 agonist = D3 dopamine receptor (human) agonism. P35462. D3R DiscoveRx beta-arrestin cells, luminescence, 90 min. max activation, %. actives 0.58% (n = 410,000). AID 652048; in the data active = max activation above about 30%; also: 0% is about no effect
#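 Cells at 1500/well, incubated overnight, then treated with pinned compounds (dopamine as control) for 90 min at 37 degrees C. DiscoveRx reagent added for 30 - 60 minutes at room temperature; luminescence read.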
# Active calls of the source: *; i = inactive; ? = inconclusive; . = no result given; ! = a repeat was not active. Unless noted, calls follow the shape of the dose curve; as a rule, active = well fitted curve in the direction sought with a large enough effect; inconclusive = small, poorly fitted or top-dose-only effect, or another doubt; inactive = no such curve, though single readings can be large; an effect the other way counts as inactive or inconclusive.
SMILES,KB-V1 cytotox,D3 antag,KB-3-1 tox,SW480 rerep,MCF10A rereplic,DRD3 agonist
CCNC(=O)c1c(NC(=O)Cc2coc3cc(C)ccc23)sc2c1CCCC2,i,.,i,.,.,3
Cc1ccc(NC(=O)Nc2cnccn2)cc1,i,0,i,12%,5%,4
COCCCNC(=O)C[C@H]1C[C@H](C(=O)N2CCCCC2)[C@@]2(CCc3ccccc3)c3[nH]c4cc(-c5ccco5)ccc4c3CCN2C1=O,i,0,i,?,-16%,-4
Cc1ccc(O)c(C(CC(=O)NCC2(c3ccccc3)CCCC2)c2ccccc2)c1 (configuration not stated),.,.,.,.,.,4
O=C(Nc1csc([N+](=O)[O-])c1)Nc1ccccc1Cl,?,-4,i,13%,12µM*,8
Cc1ccc(NC(=O)CC2Nc3ccccc3NC2=O)cc1C (configuration not stated),i,.,i,.,.,1
O=C(CSc1nnc(NC2CC2)s1)Nc1ccc(N2CCOCC2)cc1,i,1,i,?,5%,-4
COc1cc(/C=C(/C#N)c2nc3ccccc3[nH]2)ccc1OCC(=O)Nc1ccccc1C,1.8µM*,8,?,27%,18µM*,1
CCN(CC)c1ccc(/C=N/NC(=O)c2c(Cl)cnn2C)c(O)c1,?,9,i,?,12µM*,5
CCOc1ccc2nc(NCCCNC(=O)c3cc(OC)c(OC)c(OC)c3)c(C#N)cc2c1,i,31,i,10µM*,?,5
O=C(NC1CC2CCCC(C1)N2Cc1ccccc1)C1CCCCC1 (configuration not stated),i,-65*,i,-164%,-4%,-5
COc1ccccc1N1CCN(Cc2cc(Br)c(O)c3ncccc23)CC1,?,-84*,?,5.2µM*,?,-18
Cc1cc(C)c(CSc2ncc(-c3ccc([N+](=O)[O-])cc3)[nH]2)c(C)c1,23µM*,-24,?,?,18µM*,-10
Cc1cc(C(=O)COC(=O)c2ccc[nH]c2=O)c(C)n1-c1ccc(Br)cc1,i,-13,i,0%,-2%,-7
CCC(=O)N1c2ccccc2CC1C(=O)NCc1cccc(C)c1 (configuration not stated),i,.,i,.,.,-3
C=CCNCCCCOc1c(Cl)cc(C)cc1Br,i,18,i,-10%,1%,-3
Brc1ccc(-c2nnc3c4ccccc4nc(N4CCOCC4)n23)cc1,2.6µM*,12,i,-14%,3%,3
CN(CCO)c1ccc2c(c1)OC[C@@H](Cc1ccccc1)NS2(=O)=O,?,0,i,.,.,-2
Cc1cc(N2CCN(C(=O)c3ccco3)CC2)n2nc(-c3cccc(F)c3)cc2n1,i,9,i,?,23µM*,20
CCOC(=O)c1ccc(N2C(=O)c3n[nH]c(C)c3C2c2ccc(OC)cc2)cc1 (configuration not stated),5.2µM*,-20,i,-13%,?,-24
Cc1ccc(-c2nnc(-c3ccccc3)c(-c3ccccc3)n2)cc1,18µM*,6,i,3%,22%,0
COc1cc2nc(C3CCC3)nc(N3CCN(c4ccccc4OC)CC3)c2cc1OC,7.3µM*,52,i,?,?,11
Cc1ccc(NC(=O)COc2cccc3c2OC(C)(C)C3)c(O)c1,18µM*,25,i,-4%,19%,2
COc1cc(C(=O)NCCCNc2ccc([N+](=O)[O-])cc2)cc(OC)c1OC,21µM*,-6,i,3%,1%,-1
COc1ccc(CC(=O)Nc2nc(C)cs2)cc1S(=O)(=O)N1CCOCC1,i,14,i,8%,0%,3
SMILES,KB-V1 cytotox,D3 antag,KB-3-1 tox,SW480 rerep,MCF10A rereplic,DRD3 agonist
CN(C)CC/C=C1\c2cc(Cl)ccc2Sc2cc(F)c(F)cc21,i,-104*,i,-1%,?,-18
COC1=C(Nc2ccccc2)C(=O)c2ccccc2C1=O,?,3,21µM*,?,23%,6
O=C(NCCN1CCCC1)c1cccc(Cl)c1,i,?,i,-6%,-4%,-22
CC(C)(C)CC(C)(C)N=C1Nc2cc(Cl)c(Cl)cc2N[C@]12C[C@H]1CCCC(=O)N3CC[C@@H](C2)[C@@H]13,i,.,i,.,.,.
Cc1cc(NC(=O)CCN2CCC(C)CC2)ccc1Br,i,-106*,i,2%,1%,-4
c1ccc(-c2noc(CSc3nnnn3C3CCCCC3)n2)cc1,18µM*,24,i,-5%,3%,-2
CCOc1ccc(NC(=O)c2ccc3c(c2)CCN3S(=O)(=O)CC)cc1,i,.,i,.,.,-6
CC1CCN(C(=O)C2COc3ccccc3C2)CC1 (configuration not stated),?,.,i,.,.,-10
CCCCOCCCNC(=O)CN1C(=O)c2ccccc2C1=O,i,-4,i,28%,3.7µM*,1
CCC(Sc1nc2ccncc2[nH]1)C(=O)Nc1cc(Cl)ccc1C (configuration not stated),i,152,i,-5%,0%,35*!
C[C@H](O)Cc1cc2ccccc2c(=O)o1,i,-16,i,1%,2.9µM*,-3
